# An excerpt weighted towards active compounds, which were near 0.86% of everything screened.
# AmpC detergent = qHTS Inhibitors of AmpC Beta-Lactamase (assay with detergent); AmpC hydrolysis of nitrocefin, absorbance 480 nm, 0.01% Triton; actives 0.041% (n = 370,000); Potency, µM (top dose mostly 114 µM), for the others: at the highest dose activity change, negative = inhibition, hits mostly inhibitors; AID 485294, 2010; P00811;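 note: potency is the fitted concentration of half-maximal effect; 0% = no-compound wells and -100% = no-enzyme wells; nearly all actives have a fitted effect of over 25% in size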
# Target sequence (P00811 whole entry, looked up): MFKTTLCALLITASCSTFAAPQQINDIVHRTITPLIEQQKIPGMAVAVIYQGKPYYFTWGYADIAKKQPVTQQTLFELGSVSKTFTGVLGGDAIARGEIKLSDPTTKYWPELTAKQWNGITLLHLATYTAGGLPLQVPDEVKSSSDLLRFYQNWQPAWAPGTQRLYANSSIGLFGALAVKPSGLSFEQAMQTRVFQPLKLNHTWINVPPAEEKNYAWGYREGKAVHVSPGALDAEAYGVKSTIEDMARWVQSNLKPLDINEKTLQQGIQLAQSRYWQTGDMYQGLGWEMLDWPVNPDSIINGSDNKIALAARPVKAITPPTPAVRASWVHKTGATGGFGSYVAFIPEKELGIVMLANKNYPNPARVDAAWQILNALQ
#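 AmpC (5.3 nM in the dispensed reagent) in 20 mM phosphate pH 7.0 with 0.01% (detergent screen) or 0.0001% Triton X-100 was preincubated with compounds for 15 min at room temperature. Nitrocefin was then added from an 800 uM solution, and hydrolysis was followed at 480 nm.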
# AMA1-RON2 inh = qHTS for Inhibitors of AMA1-RON; Towards Development of Antimalarial Drug Lead: Primary Screen; AID 720542, 2013; actives 0.2% (n = 360,000); Plasmodium falciparum AMA1 (3D7) - RON2 peptide interaction; AlphaScreen AMA1-biotinylated RON2 peptide binding; Potency, µM (series often up to 58.2 µM), for inactives: at the top dose activity change, negative = inhibition, most hits filed as inhibitors;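 note: potency is the fitted concentration of half-maximal effect; 0% = vehicle wells and -100% = peptide control; nearly all actives have a fitted effect of over 45% in size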
#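 AMA1 (3D7) with his tag at 25 nM final met compounds first, then biotinylated RON2 peptide at 25 nM; detection used donor plus acceptor beads, 10 µg/mL apiece, read by AlphaScreen after 30 min at room temperature.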
# AmpC no deterg = qHTS Inhibitors of AmpC Beta-Lactamase (assay without detergent); P00811; AmpC nitrocefin hydrolysis, absorbance 480 nm, 0.0001% Triton; Potency, µM (series often up to 57.1 µM), inactives show at the highest dose activity change, negative = inhibition, hits mostly inhibitors; actives 0.52% (n = 330,000); AID 485341, 2010;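 note: potency is the fitted concentration of half-maximal effect; plate controls were no compound for no effect and no enzyme for full effect; nearly all actives have a fitted effect of over 20% in size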
#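 AmpC (5.3 nM in the dispensed reagent) in 20 mM phosphate pH 7.0 with 0.01% (detergent screen) or 0.0001% Triton X-100 was preincubated with compounds for 15 min at room temperature. Nitrocefin was then added from an 800 uM solution, and hydrolysis was followed at 480 nm.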
# NS1 inh = qHTS Assay for Inhibitors of Influenza NS1 Protein Function | Potency, µM (series often up to 46.1 µM), for the others: top-dose activity, positive = more growth | actives 0.4% (n = 270,000); calls by dose curve; note: potency is the fitted concentration of half-maximal effect; actives are rising curves; nearly all actives have a fitted effect of over 50% in size
#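 Recovery from NS1-induced slow growth read by OD600 in budding yeast switched to galactose assay medium (pH 6.0, -URA) at 1:100 dilution. Compound 23 nl per well; the matching strain lacking NS1 serves as control.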
# NS1 inh valid = Assay for Inhibitors of Influenza NS1 Protein Function: Hit Validation | activity change, negative = inhibition, % at 32.9 µM | 1,400 tested, under 10 active | influenza NS1 function cell assay, 15-point titration | shares compounds with NS1 inh | AID 492980, 2010; calls by dose curve; note: 0% is about no effect
# PR8 titer = Assay for Inhibitors of Influenza NS1 Protein Function: Influenza virus replication assay in MDCK cells infected with virus A/PR/8/34. actives 30% (n = 95). MDCK infected influenza A/PR/8/34, virus titer TCID50; hits give low values. virus titer (log TCID50), log10 TCID50 at 5 µM. shares compounds with NS1 inh; call rule not given here
# * = called active by the depositor; ? = inconclusive; . = no result shown; [ ] = dose if it differs, or a comment. Unless noted, calls come from the whole dose curve; as a rule, active = well fitted curve in the direction sought with a large enough effect; inconclusive = small, poorly fitted or top-dose-only effect, or another doubt; inactive = no such curve, though single readings can be large; an effect the other way counts as inactive or inconclusive.
SMILES,AmpC detergent,AMA1-RON2 inh,AmpC no deterg,NS1 inh,NS1 inh valid,others
COc1ccc2c(CNC3CCC(C)CC3)c(C(=O)O)n(Cc3ccc(F)cc3)c2c1 (stereo not given),3.0%,.,.,.,.,
COCCn1c(SCC(=O)Nc2ccc(S(=O)(=O)N(C)C)cc2)nc2ccccc21,-3.9%,-15.5%,7.4%,2.2%,.,
CCn1ccc(C(=O)Nc2ccccc2SC)n1,-12.9%,-19.8%,3.9%,.,.,
CCOC(=O)c1c(C)[nH]c(C(=O)CN2C(=O)NC(C)(c3ccc4ccccc4c3)C2=O)c1C (stereo not given),?,-13.1%,11.1%,?,-5.5,
O=C(O)c1cccc(-n2cccc2/C=C2/NC(=O)N(c3cccc(Cl)c3)C2=O)c1,2.6%,0.0%,-39.2%,11.2%,.,
Cc1csc(=O)n1CC(=O)OCC(=O)c1ccc(Br)cc1,?,-9.9%,?,.,.,
Cc1ccc(NC(=O)C2=CC(c3ccc4c(c3)OCO4)=NS(=O)(=O)N2C)cc1,18.0%,.,.,.,.,
O=c1cc(N2CCc3ccccc32)[nH]c(=O)n1-c1ccc(Br)cc1,?,0.4%,?,6.31µM*,21.9,
COc1cc(NC(=S)N2CCC(C(O)(c3ccccc3)c3ccccc3)CC2)cc(OC)c1,?,25.7%,-0.1%,4.47µM*,13.3,
CCCCC1=CC2=CC(=O)C(C)(OC(=O)CC)C(=O)C2=CN1CCOC (stereo not given),-2.3%,0.0%,43.3%,?,8.4,
CCOC(=O)c1cnc2c(ccc3ccccc32)c1NCCCN(C)C,-11.6%,-0.3%,114.7%,-4.9%,.,
CN1CCN(c2ccc(S(=O)(=O)N3CCOCC3)cc2NC(=O)COc2ccc(F)cc2Cl)CC1,-10.2%,-9.7%,229.5%,-1.4%,.,
O=C1CCCC2=C1C(c1ccc(Br)cc1)c1c([nH]c(=S)[nH]c1=O)N2 (stereo not given),-8.1%,59.8%,-50.4%,6.31µM*,13.3,
O=C(C1CCCN(S(=O)(=O)c2cccc3nonc23)C1)N1CCC(Cc2ccccc2)CC1 (stereo not given),-4.3%,-3.6%,.,10µM*,-33.1,
COc1ccc(CCNC(=O)c2ccccc2NS(=O)(=O)c2cc(C(=O)O)ccc2OC)cc1,-9.1%,-1.5%,-27.8%,?,2.4,
S=C(NCc1ccc2[nH]c3c(c2c1)CCCC3)Nc1ccccc1,0.8%,9.5%,?,15.7%,.,
Cc1nc(NS(=O)(=O)c2ccccc2)sc1NC(=O)Nc1ccccc1,2.2%,-1.8%,-40.3%,7.8%,.,
Cc1ccc(N2CCn3c2nc2c3c(=O)n(CCc3ccccc3)c(=O)n2C)cc1C,16.5%,.,.,.,.,
CCOC(=O)/C=C1\SCC(=O)N1CC(=O)NC(C)c1ccccc1 (stereo not given),-4.7%,-2.5%,-21.5%,11.1%,.,
O=C1Nc2cc(S(=O)(=O)N3CCCC3)ccc2N2CCCC12 (stereo not given),3.6%,-1.5%,12.9%,12.6µM*,33.0,
Cc1cc(C)c2c(n1)sc1c(-c3ccccc3)c(C#N)c(N)nc12,-21.6%,-1.7%[2.32 µM],-26.4%,4.47µM*,2.0,
CNS(=O)(=O)c1cn(CC(=O)N(C)Cc2ccccc2)cc1S(=O)(=O)NC,-1.1%,0.0%,-0.3%,-0.7%,.,
Cc1ccc(C)c(N2CCN(C(=O)C3CCCN(S(=O)(=O)c4cccc5nsnc45)C3)CC2)c1 (stereo not given),-0.4%,.,.,.,.,
CN(C)S(=O)(=O)c1ccc(N2CCCC2)c(C(=O)N2CCN(S(=O)(=O)c3ccc(F)c(F)c3)CC2)c1,.,-8.1%,.,.,.,
Cn1cnnc1SCC(=O)Nc1ccccc1Sc1ccccc1,?,-0.9%,22.4%,0.891µM*,-1.1,
SMILES,AmpC detergent,AMA1-RON2 inh,AmpC no deterg,NS1 inh,NS1 inh valid,others
O=C(N/N=C/c1ccc(N2CCOCC2)s1)c1ccc(NS(=O)(=O)c2cccs2)cc1,0.7%,83.2%,-22.6%,10µM*,35.5,
O=C(CCn1c(=O)c2ccccc2n(Cc2cccc([N+](=O)[O-])c2)c1=O)N1CCc2ccccc2C1,-18.9%,-27.6%,-14.2%,5.01µM*,9.3,
Cc1ccc(-c2cc(C(=O)Nc3sc4c(c3C(=O)NCc3ccco3)CCC4)[nH]n2)c(O)c1,6.4%,87.9%,-14.5%,?,3.4,
CCOc1ccc(N2C(=O)C3CCCN3C2=S)cc1 (stereo not given),7.6%,-14.7%,-27.8%,.,.,
CC(C)(C)c1ccc(C(=O)Nc2cccc3c(=O)[nH][nH]c(=O)c23)cc1,0.7%,-8.4%,-48.8%,12.6%,.,
Cc1cccc(NC(=O)c2cc(NC(=O)c3ccccc3)ccc2N2CCCCC2)c1,-11.6%,-5.7%,1.3%,?,2.3,PR8 titer=8.5
Nc1ccc(-c2nc3cc(N)ccc3n2CCO)cc1,-3.9%,7.5%,-13.1%,7.94µM*,2.2,
COC(=O)c1ccc(NC(=O)CSc2cn(CC(=O)N3CCCCC3)c3ccccc23)cc1,0.7%,.,.,.,.,
COc1cc(NS(=O)(=O)c2ccc3c(c2)CCCN3C(C)=O)cc(OC)c1OC,2.7%,.,.,.,.,
Cc1cc(N2CCOCC2)nc2ccc(NC(=O)CCC(=O)N3CCC(C)CC3)cc12,9.3%,6.1%,-0.2%,5.62µM*,?,
O=S(=O)(NCCc1ccncc1)c1ccc(S(=O)(=O)N2CCCCCC2)cc1,?,-9.8%,2.3%,-3.7%,.,
O=C(CSc1nnc(-c2ccccc2)n1-c1ccccc1)NCc1ccco1,1.2%,-3.8%,-0.9%,17.8µM*,0.5,
COc1ccc2[nH]c(=O)c(CNc3cccc(C)c3)cc2c1,-2.5%,-11.2%,-24.3%,2.82µM*,0.2,
O=C(O)c1cccc(Cn2c(Cl)c(/C=N/NC(=O)c3ccccc3Cl)sc2=O)c1,1.3%,15.3%,-23.2%,0.794µM*,6.7,
NC(=O)c1ccsc1NC(=O)c1ccc2c(c1)CCCC2,-12.3%,-0.6%,-25.1%,-51.0%,.,
C=CCOc1ccc(/C=N/n2nnnc2N)cc1OC,.,3.0%,.,.,.,
COc1ccccc1-n1cc(-c2ccccc2)[nH]c1=S,0.3%,80.2%,-29.8%,-6.5%,.,
COCC(C)n1c(C)cc(C(=O)CSc2nc(C)c(C)c(C)n2)c1C (stereo not given),-11.1%,-7.0%,35.0%,?,-5.1,
O=C(COC(=O)[C@@H]1CCCN1C(=O)c1cccs1)Nc1cccc(Cl)c1,.,11.7%,9.9%,.,.,

# Screens deposited in PubChem by National Center for Advancing Translational Sciences (NCATS).
